Values joined by “and” are separate entries in the source; they are usually repeats but may differ in a detail not shown here. Equal values may be shown once. Out of some 5,500 compounds screened, about 2,000 (36%) were called active. Roughly 18% stayed inconclusive and do not appear here. No stated cut-off is given here; in the data, active means normalized growth mostly below about 0.91 (no sharp cut-off); inconclusive means no clear call, values can overlap the other calls; inactive means mostly above about 0.92. This is one part of the list.
Assay: chemical genetic growth profiling, strain panel (AID 1159580);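 further: tested at 20 µM; growth read once vehicle control cultures reached saturation at 30 °C; 1 = growth at the plate median or of vehicle wells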
Settings: S. cerevisiae deletion strains, growth OD

Measured: normalized growth

CCCCNc1cc(C(=O)O)cc(S(N)(=O)=O)c1Oc1ccccc1
inactive: locus YAL013W, strain DEP1, stronger effect = lower value 0.964 | locus YAL021C, strain ccr4, stronger effect = lower value 1.03 | locus YAL026C, strain drs2, stronger effect = lower value 1.01 | locus YAL030W, strain snc1, stronger effect = lower value 1.01 | locus YAL040C, strain CLN3, stronger effect = lower value 0.946 | locus YBL061C, strain skt5, stronger effect = lower value 0.992 | locus YBR009C, strain hhf1, stronger effect = lower value 0.997 | locus YBR021W, strain FUR4, stronger effect = lower value 0.985 | locus YBR023C, strain chs3, stronger effect = lower value 0.999 | locus YBR171W, strain sec66, stronger effect = lower value 0.998 | locus YBR229C, strain ROT2, stronger effect = lower value 0.987 | locus YBR231C, strain swc5, stronger effect = lower value 0.99 | locus YBR279W, strain paf1, stronger effect = lower value 1.01 | locus YCL011C, strain gbp2, stronger effect = lower value 1 | locus YCL016C, strain dcc1, stronger effect = lower value 0.993 | locus YCL029C, strain bik1, stronger effect = lower value 0.981 | locus YCL069W, strain vba3, stronger effect = lower value 1.01 | locus YCR088W, strain abp1, stronger effect = lower value 1.01 | locus YDL005C, strain med2, stronger effect = lower value 0.999 | locus YDL035C, strain GPR1, stronger effect = lower value 0.996 | locus YDL040C, strain nat1, stronger effect = lower value 0.999 | locus YDL074C, strain BRE1, stronger effect = lower value 1.03 | locus YDL101C, strain DUN1, stronger effect = lower value 0.992 | locus YDL134C, strain PPH21, stronger effect = lower value 0.965 | locus YDL185W, strain tfp1, stronger effect = lower value 0.98 | locus YDL192W, strain arf1, stronger effect = lower value 0.991 | locus YDR001C, strain nth1, stronger effect = lower value 1.01 | locus YDR069C, strain doa4, stronger effect = lower value 1.01 | locus YDR101C, strain arx1, stronger effect = lower value 0.992 | locus YDR137W, strain rgp1, stronger effect = lower value 1.01 | locus YDR150W, strain NUM1, stronger effect = lower value 0.975 | locus YDR159W, strain sac3, stronger effect = lower value 0.943 | locus YDR162C, strain NBP2, stronger effect = lower value 0.982 | locus YDR195W, strain ref2 0.983 | locus YDR297W, strain sur2, stronger effect = lower value 0.997 | locus YDR318W, strain mcm21, stronger effect = lower value 0.989 | locus YDR334W, strain swr1, stronger effect = lower value 1.02 | locus YDR335W, strain msn5, stronger effect = lower value 1.01 | locus YDR363W, strain ESC2, stronger effect = lower value 0.992 | locus YDR388W, stronger effect = lower value 0.975 | locus YDR392W, strain spt3, stronger effect = lower value 0.906 | locus YDR502C, strain sam2, stronger effect = lower value 1.01 | locus YEL003W, strain gim4, stronger effect = lower value 1.01 | locus YEL037C, strain rad23, stronger effect = lower value 1 | locus YEL061C, strain CIN8 (second series), stronger effect = lower value 1.03 | locus YEL061C, strain CIN8, stronger effect = lower value 0.994 | locus YER002W, strain NOP16, stronger effect = lower value 0.986 | locus YER015W, strain faa2, stronger effect = lower value 1.01 | locus YER016W, strain bim1, stronger effect = lower value 0.987 | locus YER110C, stronger effect = lower value 0.978 | locus YER111C, strain swi4, stronger effect = lower value 0.998 | locus YER155C, strain BEM2 (second series), stronger effect = lower value 0.974 | locus YER155C, strain BEM2, stronger effect = lower value 0.989 | locus YER167W, strain BCK2, stronger effect = lower value 0.98 | locus YFR010W, strain ubp6, stronger effect = lower value 1.01 | locus YGL078C, strain dbp3, stronger effect = lower value 0.97 | locus YGL086W, strain mad1, stronger effect = lower value 0.998 | locus YGL167C, strain pmr1, stronger effect = lower value 1 | locus YGL173C, strain kem1, stronger effect = lower value 0.983 | locus YGL227W, strain vid30, stronger effect = lower value 0.992 | locus YGL240W, strain doc1, stronger effect = lower value 0.996 | locus YGL248W, strain PDE1, stronger effect = lower value 1 | locus YGL253W, strain hxk2, stronger effect = lower value 1.04 | locus YGR078C, strain PAC10, stronger effect = lower value 0.98 | locus YGR135W, strain pre9, stronger effect = lower value 0.957 | locus YGR252W, strain gcn5, stronger effect = lower value 0.956 | locus YHR013C, strain ard1, stronger effect = lower value 0.972 | locus YHR027C, strain rpn1, stronger effect = lower value 1.01 | locus YHR030C, strain SLT2, stronger effect = lower value 0.983 and 1.03 | locus YHR079C, strain IRE1 (second series), stronger effect = lower value 0.99 | locus YHR079C, strain IRE1, stronger effect = lower value 1.07 | locus YHR094C, strain hxt1, stronger effect = lower value 0.97 | locus YHR129C, strain ARP1, stronger effect = lower value 0.99 | locus YHR142W, strain chs7, stronger effect = lower value 1.03 | locus YHR200W, strain rpn10, stronger effect = lower value 0.984 | locus YIL066C, strain RNR3, stronger effect = lower value 0.997 | locus YIL073C, strain SPO22, stronger effect = lower value 0.937 | locus YIL125W, strain kgd1, stronger effect = lower value 0.973 | locus YIR030C, strain dcg1, stronger effect = lower value 0.981 | locus YJL092W, strain hpr5, stronger effect = lower value 1.01 | locus YJL095W, strain BCK1 (second series), stronger effect = lower value 0.999 | locus YJL095W, strain BCK1, stronger effect = lower value 1.03 and 1.02 | locus YJL115W, strain asf1, stronger effect = lower value 1 | locus YJL129C, strain trk1, stronger effect = lower value 1.01 | locus YJL134W, strain LCB3, stronger effect = lower value 0.993 | locus YJL154C, strain vps35, stronger effect = lower value 1 | locus YJL164C, strain tpk1, stronger effect = lower value 1.01 | locus YJL166W, strain qcr8, stronger effect = lower value 1.01 | locus YJL168C, strain set2, stronger effect = lower value 0.982 | locus YJL187C, strain SWE1 (second series), stronger effect = lower value 1.01 | locus YJR043C, strain POL32, stronger effect = lower value 1 | locus YJR066W, strain TOR1, stronger effect = lower value 0.966 | locus YJR075W, strain HOC1, stronger effect = lower value 0.971
